306 variants from a collection of fitness landscapes (doi:10.1126/science.1257360) can be followed below.

Whole data set: some 140,000 sequences, median “enrichment ratio after two sorts for PhoP signalling” near 0, cut for the highest 2% near 11. This is one part of a sample in which the highest values are shown more often than they occur.

The labels stand for the following.
B1: PhoQ; a variant is named by its letters at X, in order, P23837 (parent)
chain: MKKLLRLFFPLSLRVRFLLATAAVVLVLSLAYGMVALIGYSVSFDKTTFRLLRGESNLFYTLAKWENNKLHVELPENIDKQSPTMTLIYDENGQLLWAQRDVPWLMKMIQPDWLKSNGFHEIEADVNDTSLLLSGDHSIQQQLQEVREDDDDAEMTHSVAVNVYPATSRMPKLTIVVVDTIPVELKSSYMVWSWFIYVLSANLLLVIPLLWVAAWWSLRPIEALAKEVRELEEHNRELLNPATTRELTSLVRNLNRLLKSERERYDKYRTTLTDLTHSLKTPLXXLQXXLRSLRSEKMSVSDAEPVMLEQISRISQQIGYYLHRASMRGGTLLSRELHPVAPLLDNLTSALNKVYQRKGVNISLDISPEISFVGEQNDFVEVMGNVLDNACKYCLEFVEISARQTDEHLYIVVEDDGPGIPLSKREVIFDRGQRVDTLRPGQGVGLAVAREITEQYEGKIVAGESMLGGARMEVIFGRQHSAPKDE

In the assay the parent is B1. Description: enrichment ratio after two sorts for PhoP signalling (ratio (wild type AVST 3.29)); higher = more functional. The settings on record: with PhoP (E. coli).
Regarding IYRF, the enrichment ratio is ≤ 0.25.
For VMFP the value was ≤ 0.25; for EPNR, ≤ 0.25; for LVNK, ≤ 0.25.
Under AYMN stands ≤ 0.25; under SQGS, 7.13; under NISG, ≤ 0.25.
For NDHH the value was ≤ 0.25; for FSAY, ≤ 0.25.
Consider TSAY, for which the enrichment ratio was found to be 11.6.
Under MMTY stands ≤ 0.25; under TSTY, 11.6.
Under SITY stands 12.7; under KYTY, ≤ 0.25; under SQTY, 8.07.
Under LCTY stands ≤ 0.25; under DHTY, ≤ 0.25.
Take TQTY: the enrichment ratio worked out at 17.5.
Under KSAY stands 0.715.
Under FQTY stands ≤ 0.25; under HMAW, ≤ 0.25; under ILRI, ≤ 0.25.
Under DLNY stands ≤ 0.25; under WPQA, ≤ 0.25.
KATY: the enrichment ratio was ≤ 0.25.
For TKWY the value was 12.9.
For METY the value was 3.22; for AKWY, ≤ 0.25; for NATY, ≤ 0.25.
For SATY the value was 12.7.
As for SSTY, the enrichment ratio came to 11.3.
For KSWY the value was ≤ 0.25; for KSTY, ≤ 0.25; for SETY, 15.
For the variant NVTY, the enrichment ratio was ≤ 0.25.
Under QETY stands ≤ 0.25; under VMNQ, ≤ 0.25.
KFEC: the enrichment ratio is ≤ 0.25.
For WKRY the value was ≤ 0.25; for SIGY, 14.3; for TSWY, 14.1.
For SLGY the value was 1.84; for MMWY, ≤ 0.25; for LCWY, ≤ 0.25.
As to KYGY, the enrichment ratio was ≤ 0.25.
Under VGCD stands ≤ 0.25; under QAGQ, 24.5.
Under MAMQ stands ≤ 0.25.
As to QAGD, the enrichment ratio is ≤ 0.25.
For QPGQ the value was ≤ 0.25; for QGGQ, 8.17.
For TPGQ the value was 16; for QAVQ, ≤ 0.25; for QAMV, ≤ 0.25.
Under FAVQ stands ≤ 0.25; under QAMQ, 44.4; under NAGQ, ≤ 0.25.
FAMQ: the enrichment ratio is 45.
KRHT: the enrichment ratio is ≤ 0.25.
For IASQ the value was ≤ 0.25; for FDMR, ≤ 0.25; for HIEP, ≤ 0.25.
ITVA: the enrichment ratio is ≤ 0.25.
As for SHRP, the enrichment ratio is ≤ 0.25.
As to NRKT, the enrichment ratio was ≤ 0.25.
For GQLV the value was 7.76; for SALF, 9.67.
Under KRAM stands ≤ 0.25; under MDPE, ≤ 0.25.
Under EKES stands ≤ 0.25; under ASKA, ≤ 0.25; under ASSR, ≤ 0.25.
Regarding ASSQ, the enrichment ratio was determined as 14.5.
ASHP: the enrichment ratio was ≤ 0.25.
For ASSS the value was 11.9; for ASSK, ≤ 0.25; for VWGF, ≤ 0.25.
For SDHM the value was ≤ 0.25.
On to AQDN, for which the enrichment ratio was ≤ 0.25.
On to PECQ, for which the enrichment ratio is ≤ 0.25.
Take IETV: the enrichment ratio is ≤ 0.25.
With GVGF, the enrichment ratio is 12.
Under GVSF stands 11.8; under GNSF, 1.14; under GGGF, ≤ 0.25.
As for GYGF, the enrichment ratio was ≤ 0.25.
For GVHF the value was ≤ 0.25.
Under DDND stands ≤ 0.25; under QPHR, ≤ 0.25; under FDYT, ≤ 0.25.
On to YIRR, for which the enrichment ratio is ≤ 0.25.
Under KSCH stands ≤ 0.25; under MMNF, ≤ 0.25.
For TSNF the value was 16.1; for KSNF, ≤ 0.25.
Under MMWA stands ≤ 0.25; under KSHV, ≤ 0.25.
On to TSWA, for which the enrichment ratio came to 15.4.
For FSCH the value was 0.442.
For KSWA the value was ≤ 0.25.
Under TSHV stands 13.7.
As to THHV, the enrichment ratio was ≤ 0.25.
For TSCH the value was 15.8; for QSCS, ≤ 0.25.
For SYVA the value was ≤ 0.25.
Under GMCC stands ≤ 0.25; under FQGH, ≤ 0.25; under NRAM, ≤ 0.25.
In the case of KRFS, the enrichment ratio is ≤ 0.25.
Under CNWS stands ≤ 0.25.
For RPDF the value was ≤ 0.25; for KFLF, ≤ 0.25; for SCDN, ≤ 0.25.
For PMCH the value was ≤ 0.25.
Regarding TSTA, the enrichment ratio stood at 14.2.
For TSEI the value was 15.3.
For TSHE, the enrichment ratio came to 5.88.
For WSEI, the enrichment ratio is ≤ 0.25.
Under MMTI stands ≤ 0.25.
In the case of TSTI, the enrichment ratio is 22.
On to TSHF, for which the enrichment ratio amounted to 13.4.
Under KSEI stands ≤ 0.25.
Under LCTA stands ≤ 0.25.
For WITI the value was ≤ 0.25.
With MMTA, the enrichment ratio is ≤ 0.25.
Under KSHF stands ≤ 0.25; under LGWN, ≤ 0.25; under TWGR, ≤ 0.25.
Under FHQM stands ≤ 0.25.
Under TARV stands ≤ 0.25.
With QSIY, the enrichment ratio is ≤ 0.25.
Under KSHQ stands ≤ 0.25; under THHQ, ≤ 0.25; under TSHQ, 11.8.
Regarding DFQV, the enrichment ratio was ≤ 0.25.
Under WHCG stands ≤ 0.25; under AQLT, 8.16; under AQTC, 9.55.
Under AQCN stands 4.1.
Consider AQLN, for which the enrichment ratio came to 31.6.
For AQNL the value was ≤ 0.25.
For AQLA, the enrichment ratio stood at 19.
Under AQTS stands 12.8.
In the case of AQTK, the enrichment ratio was ≤ 0.25.
Under AQLS stands 10.2; under FEWS, ≤ 0.25; under RCQR, ≤ 0.25.
For FLMM the value was 1.72.
Consider YNDD, for which the enrichment ratio is ≤ 0.25.
For IFQD the value was ≤ 0.25; for AKFS, ≤ 0.25.
Under TMIE stands ≤ 0.25.
Under NNCV stands ≤ 0.25; under TMMH, 5.83; under TMCE, 21.2.
Consider HACH, for which the enrichment ratio was ≤ 0.25.
For DMCV the value was ≤ 0.25.
As for TMCH, the enrichment ratio was 15.9.
For TMCV the value was 13.2; for TMCG, 15; for TMPE, ≤ 0.25.
Under KMCG stands ≤ 0.25.
Consider EMCG, for which the enrichment ratio was ≤ 0.25.
Under NTFT stands ≤ 0.25; under DACN, ≤ 0.25; under YKFT, ≤ 0.25.
For VRAW the value was ≤ 0.25; for EVCN, ≤ 0.25.
For PEAM the value was ≤ 0.25.
Turning to EYVE, the enrichment ratio is ≤ 0.25.
For HGYS the value was ≤ 0.25.
For QTTN the value was ≤ 0.25; for SFNA, ≤ 0.25.
For MWTS the value was ≤ 0.25.
For the variant PLKT, the enrichment ratio was ≤ 0.25.
Take RNTM: the enrichment ratio was ≤ 0.25.
Under WPSM stands ≤ 0.25.
Under MMSE stands ≤ 0.25; under DMSE, ≤ 0.25.
In the case of NMKE, the enrichment ratio was ≤ 0.25.
As for TMNE, the enrichment ratio was ≤ 0.25.
Under TMWI stands ≤ 0.25.
Turning to TMCS, the enrichment ratio was found to be 16.8.
For NHGE the value was ≤ 0.25.
For TMKE the value was 13.6; for TMSE, 15.9.
Under THGE stands ≤ 0.25.
On to TMPA, for which the enrichment ratio is ≤ 0.25.
For TMGE the value was 14.8; for DFCK, ≤ 0.25.
For IFAG the value was ≤ 0.25; for ECNL, ≤ 0.25; for KFQG, ≤ 0.25.
GWTL: the enrichment ratio was ≤ 0.25.
Turning to DYTL, the enrichment ratio is ≤ 0.25.
Under YESY stands ≤ 0.25; under RHIC, 0.278; under ATKV, ≤ 0.25.
For IHFF the value was ≤ 0.25; for YYCV, ≤ 0.25.
Under TMCK stands 3.91; under NMCT, ≤ 0.25.
As for TMCT, the enrichment ratio is 19.5.
For DMCT the value was ≤ 0.25; for TMCA, 8.5.
For TMCI the value was 12.4; for YSWE, ≤ 0.25; for AFNE, ≤ 0.25.
For WHNP, the enrichment ratio was ≤ 0.25.
For STAG the value was 9.55; for SAAG, 14.1; for KYAG, ≤ 0.25.
For SQAG the value was 25.9.
Under SEAG stands 12.1; under SFAG, 0.768; under SAVG, 0.763.
Take SPAG: the enrichment ratio was ≤ 0.25.
Under DPAG stands ≤ 0.25; under RRVI, ≤ 0.25.
Take FDPS: the enrichment ratio is ≤ 0.25.
As for DHTW, the enrichment ratio was ≤ 0.25.
For SYIG the value was 11.3; for SQMG, 20.8.
For SYHG the value was ≤ 0.25; for STMG, 9.85.
As to SYEG, the enrichment ratio was ≤ 0.25.
Under DPMG stands ≤ 0.25; under KYIG, ≤ 0.25; under SDIG, ≤ 0.25.
Under SYMG stands 12.5; under WYLE, ≤ 0.25; under LKTQ, ≤ 0.25.
Under HHMC stands ≤ 0.25.
As for FFEW, the enrichment ratio was ≤ 0.25.
For SADI the value was ≤ 0.25.
Take SNGG: the enrichment ratio is 7.77.
For TNLA the value was 8.08; for RGND, ≤ 0.25.
For AQNG the value was 28.2; for PGNG, ≤ 0.25; for TGNG, 23.3.
For IQNG the value was ≤ 0.25; for NQNG, ≤ 0.25.
For the variant NGNG, the enrichment ratio was ≤ 0.25.
Take VKSA: the enrichment ratio is ≤ 0.25.
For NIRT the value was ≤ 0.25.
For AVYH the value was 0.253.
For INLE the value was ≤ 0.25.
On to KYTL, for which the enrichment ratio was ≤ 0.25.
As to SSTL, the enrichment ratio is 14.
Under FVTL stands 1.5.
Consider CTTL, for which the enrichment ratio is ≤ 0.25.
Under GMTL stands 15.2; under SFTL, 1.44; under LTTL, ≤ 0.25.
Consider GVTL, for which the enrichment ratio was 8.09.
For SRTL, the enrichment ratio stood at 0.897.
Under TTTL stands 13.4.
As to DITL, the enrichment ratio was ≤ 0.25.
As to SITL, the enrichment ratio was 18.5.
For the variant MWFH, the enrichment ratio is ≤ 0.25.
Under PGWI stands ≤ 0.25.
Under ESFA stands ≤ 0.25; under HNYP, ≤ 0.25; under MKHE, ≤ 0.25.
Under GLGE stands ≤ 0.25; under GQQP, ≤ 0.25; under FLMS, ≤ 0.25.
On to ANVH, for which the enrichment ratio is ≤ 0.25.
Under IQTL stands ≤ 0.25; under TNTL, 14; under GTTL, 11.7.
Under WNTL stands ≤ 0.25; under SNTL, 14.6.
For TWTL the value was ≤ 0.25; for SQTL, 12.3; for FQTL, 1.49.
For MNTL, the enrichment ratio was found to be 3.28.
For FTTL the value was 3.67.
For GNTL the value was 6.85; for QCRR, ≤ 0.25.
For NVGP the value was ≤ 0.25; for SGTL, 7.51.
Regarding WPCQ, the enrichment ratio is ≤ 0.25.
Under HKKN stands ≤ 0.25; under PVRE, ≤ 0.25; under NYRG, ≤ 0.25.
For KCTL the value was ≤ 0.25; for SVTL, 12.2.
For FCTL the value was ≤ 0.25; for VCTL, 6.03.
In the case of TCTL, the enrichment ratio was found to be 20.7.
Under SCTL stands 14.2; under WLTL, 0.379.
For PLTL the value was ≤ 0.25; for KFTL, ≤ 0.25; for SLTL, 15.2.
On to SVWL, for which the enrichment ratio is ≤ 0.25.
For EAPT the value was ≤ 0.25; for TVGM, 10.4; for MWTK, ≤ 0.25.
For AEKL the value was ≤ 0.25.
Under ARYC stands ≤ 0.25; under ESWQ, ≤ 0.25; under HSSR, ≤ 0.25.
Turning to LRFQ, the enrichment ratio is ≤ 0.25.
